An excerpt weighted towards active compounds, which were near 11% of everything screened.
Sfp inh = Sfp phosphopantetheinyl transferase inhibition | Biochemical Sfp PPTase activity, qHTS | Potency, µM, for the others: largest response in the series, negative = inhibition, most hits filed as inhibitors | 310,000 tested, 3.5% active;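 further: the enzyme is Sfp with the accession as filed and its product quenches rhodamine fluorescence; potency means the concentration at half of the fitted maximal effect; 0% = enzyme reaction without inhibitor and -100% = no enzyme wells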
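Buffer: 50 mM Hepes-Na pH 7.6, 10 mM MgCl2, 0.01% Nonidet P-40, 0.01% BSA. Enzyme 15 nM, pre-exposed to compound 15 min; substrates then added and fluorescence change tracked over 30 min.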
Tau fluor counter = counter-screen for tau fibril formation inhibitors | AID 1463 | 280,000 tested, 0.93% active | Potency, µM (top dose mostly 57.7 µM), for the others: top-dose activity change, negative = decrease | tau K18 P301L Alexa594 fluorescence, heparin fibrillization; further: potency means the concentration at half of the fitted maximal effect; nearly all actives have a fitted effect of over 55% in size
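Human K18 P301L tau (15 uM unlabeled plus 0.24 uM Alexa 594-labeled, final) in 100 mM sodium acetate pH 7 was mixed with compound and 20 uM heparin and incubated 6 hr at 37 C.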
Tau fibril FP = tau fibrillization inhibition (FP); P10636; K18 P301L tau heparin fibrillization, Alexa594 FP, 6 h; Potency, µM (titrated, usually from 57.7 µM), for the others: at the top dose activity, negative = inhibition, actives largely listed as inhibitors; 280,000 tested, 0.39% active; AID 1468; further: potency means the concentration at half of the fitted maximal effect; nearly all actives have a fitted effect of over 55% in size
Target sequence (P10636 561-689 P618L limits assumed): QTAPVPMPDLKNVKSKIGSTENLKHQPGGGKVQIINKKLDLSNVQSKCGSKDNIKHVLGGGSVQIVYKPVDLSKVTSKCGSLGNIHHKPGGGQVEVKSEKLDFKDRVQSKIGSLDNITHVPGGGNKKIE
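Steps: dispense K18 P301L tau (15 uM plus 0.24 uM Alexa 594 tracer, final) in pH 7 sodium acetate; add compound; add heparin (20 uM final); incubate 6 hr, 37 C; add ThT (30 uM final); after 1 hr ambient, read FP.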
Tau ThT inhib = blocks human tau fibril formation measured by thioflavin T | recombinant tau K18 P301L, heparin-induced fibrillization, ThT fluorescence | Potency, µM (highest dose often 57.4 µM), inactives show at the highest dose activity, negative = inhibition, most hits filed as inhibitors | 270,000 tested, 2.1% active; further: potency means the concentration at half of the fitted maximal effect; nearly all actives have a fitted effect of over 55% in size
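Fibril formation assay: tau K18 P301L at 15 uM with trace Alexa 594 label, heparin inducer 20 uM, pH 7 sodium acetate buffer, 37 C for 6 hr; endpoint ThT signal.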
G9a block = blocks human histone lysine methyltransferase G9a; Q96KQ7; AID 504332; 350,000 tested, 8.8% active; G9a H3K9 monomethylation, AlphaScreen, 2 h; Potency, µM (titrated, usually from 102 µM), for the others: at the top dose activity, negative = inhibition, usual class: inhibitors; further: potency means the concentration at half of the fitted maximal effect; nearly all actives have a fitted effect of over 75% in size
Target sequence (Q96KQ7 913-1193 limits assumed): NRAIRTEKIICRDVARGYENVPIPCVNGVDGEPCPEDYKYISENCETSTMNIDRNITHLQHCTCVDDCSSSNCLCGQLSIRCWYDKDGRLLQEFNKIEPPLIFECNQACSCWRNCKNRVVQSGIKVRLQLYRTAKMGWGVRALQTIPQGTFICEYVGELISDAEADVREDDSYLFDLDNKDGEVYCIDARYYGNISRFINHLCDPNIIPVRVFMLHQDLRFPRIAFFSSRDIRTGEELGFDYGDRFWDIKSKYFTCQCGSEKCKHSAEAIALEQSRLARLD
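Enzyme 20 nM + cpd, 15 min RT; add b-H3K9 pep 500 nM / SAM 20 uM; 2 h RT; anti-H3K9me1 Ab 0.5 ug/mL + SA donor / anti-rabbit acceptor beads 20 ug/mL each, 10 min; AlphaScreen read.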
Coupling enz = counter-screen for Giardia aldolase inhibitors: coupling enzyme system. coupling enzyme system counterscreen, AmpLite Red fluorescence. activity change, negative = inhibition, % at 58.2 µM, hits read low. 290,000 tested, 0.67% active; in the data active means activity change below about -30%
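Activity here indicates interference with the coupling reaction, not aldolase inhibition. Compounds at 57.5 uM final met coupling enzymes for 10 min at RT; substrate and AmpLite Red detection followed, with a 525/598 nm fluorescence read after 20 min.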
Numbers without * were called inactive; u = inconclusive; x = no result given; [ ] = dose if it differs, or a comment. Unless noted, the call rests on the fitted dose curve; in most records, active means well fitted curve in the direction sought with a large enough effect; inconclusive means small, poorly fitted or top-dose-only effect, or another doubt; inactive means no such curve, though single readings can be large; an effect the other way counts as inactive or inconclusive. Unless noted, on the % scale 0 is the no-effect control and ±100 the full control effect.

SMILES | Sfp inh | Tau fluor counter | Tau fibril FP | Tau ThT inhib | G9a block | Coupling enz
N#Cc1nc(-c2ccc(COc3ccc(Cl)cc3)o2)oc1N1CCC(C(N)=O)CC1 | x | -28% | 12% | -15% | 8.9µM* | x
CCOc1ccc(-n2ccnc2SCC(=O)Nc2cccc3ccccc23)cc1 | x | -12% | -6% | -8% | u | x
Cc1ccc(-n2nc3ccc(NC(=O)C(C)C)cc3n2)cc1 | -2% | -10% | -6% | -10% | 13µM* | 2
COc1ccc(NC(=O)c2oc3ccccc3c2NC(=O)Cc2ccc(F)cc2)c(OC)c1 | x | -28% | -8% | -6% | -19%[59 µM] | x
Cc1ccc(C(=O)Nc2sc3c(c2C#N)CCCCC3)cc1C | u | -15% | -9% | -10% | -31%[59 µM] | -8
CN(C)CCCN(C(=O)c1sc2ccccc2c1Cl)c1nc2c(F)cccc2s1 | 50µM* | -15% | 3% | -4% | 25µM* | 7
CNC(=O)CSc1nnc(-c2ccccc2F)n1CCc1ccccc1 | -5% | 5% | 4% | 3% | x | 0
CCc1cc(-c2n[nH]c(C)c2-c2nc3ccccc3n2C)c(O)c(CN2CCN(C)CC2)c1O | -5% | -11% | 4% | -8% | 45µM* | -1
O=C(O)c1cc(NC(=O)c2cccc(C(=O)Nc3cc(C(=O)O)cc(C(=O)O)c3)c2)cc(C(=O)O)c1 | 23% | x | x | x | u | 0
Cc1c(C(c2ccc(N(C)C)cc2)c2c(C)n(C)n(-c3ccccc3)c2=O)c(=O)n(-c2ccccc2)n1C | -14% | -7% | 0% | -18% | 50µM* | -20
COc1ccc(NC(=O)c2cnc(SCC(=O)Nc3nc4ccc(C)cc4s3)n(C)c2=O)cc1 | x | -9% | u | u | 5%[59 µM] | x
Cc1cccc(C)c1NC(=O)C1c2cccc[n+]2CC(=O)N1Cc1cccs1 (centres undefined) | 13% | -9% | 0% | -16% | 50µM* | -3
COc1ccc(NC(=O)CN2C(=O)CC(c3ccc(C)c(C)c3)=Nc3ccccc32)cc1OC | x | 25µM*[quencher] | -1% | u | -26%[59 µM] | x
O=C(CCc1ccccc1)Nc1ccc(N2CCCCC2)cc1 | 13% | -16% | 3% | u | 8.9µM* | 1
COc1ccc(N2CCN(C(=O)COC(=O)CCOc3ccccc3C)CC2)cc1 | x | x | x | x | 32µM* | x
O=C(Nc1ccc(S(=O)(=O)N2CCCC2)cc1)c1cccc(OC(F)F)c1 | x | x | x | x | 35µM* | x
CO/N=C(\C)CCN1CCCc2nc(C)c(C)cc21 | 10% | -30%[11.6 µM] | u | -22%[11.5 µM] | x | 0
O=C(NCCc1ccccc1C(F)(F)F)C1CCC(=O)N(CCCN2CCCC2=O)C1 (centres undefined) | 4% | x | x | x | 2% | -1
O=c1c(-c2cc(F)cc(F)c2)nc2cnc(Nc3ccccc3)nc2n1C[C@H]1CCCO1 | 7% | x | x | x | 8%[0.501 µM] | 4
NCCn1c(-c2ccccc2)cc(C(=O)O)c1-c1ccccc1F | -7% | -7% | -3% | -6% | 50µM* | 6
O=C(Nc1cc(Cl)ccc1-n1cncn1)C1CC1 | x | x | x | x | -21%[12.7 µM] | x
Cc1ccc2nc3ccc(N4CCCC4)nn3c(=O)c2c1 | 28% | -4% | -2% | u | 10%[59 µM] | -2
Nc1ncnc2c1c(-c1ccc(Oc3ccccc3)cc1)cn2C1CCCC1 | u | -27% | 1% | u | 14µM* | 1
O/N=C(\CN1CCCCC1)c1ccccc1 | 3% | x | x | x | 4% | 1
Cc1[nH]n(-c2ccccc2)c(=S)c1C=NCCCN=Cc1c(C)[nH]n(-c2ccccc2)c1=S | -96% | -25% | -9% | u | 1.8µM* | -6
SMILES | Sfp inh | Tau fluor counter | Tau fibril FP | Tau ThT inhib | G9a block | Coupling enz
CCc1nc2nc(C)c(NS(=O)(=O)c3ccc(F)cc3)c(=O)n2[nH]1 | 10% | x | x | x | 25µM* | -3
Cc1c(NC(=O)c2ccc(-c3cccc([N+](=O)[O-])c3)o2)cccc1-c1nc2cc(Cl)ccc2o1 | x | u | -1% | u | -50%[59 µM] | x
CC1CCN(c2cc3c(cc2F)c(=O)c(S(=O)(=O)c2ccc(Cl)cc2)cn3C)CC1 | x | -5% | -10% | -10% | 9%[59 µM] | x
CCN(CC)CCN(C(=O)c1ccco1)c1nc2ccc(Br)cc2s1 | x | -10% | -9% | 8% | -6%[59 µM] | x
CCOC(=O)c1cc(-c2ccc(C)cc2)n(CCC(=O)NCc2ccccc2)c1C | x | -14% | -1% | -7% | 2%[59 µM] | x
CCOC(=O)Cc1csc(NC(=O)NC2(C(F)(F)F)Oc3cc(Cl)c(Cl)cc3O2)n1 | u | -17% | 1% | -18% | 13µM* | -9
COc1ccccc1-c1cn[nH]c(=S)n1 | 45µM* | -8% | -2% | u | u | 0
O=c1oc(-c2cccs2)nc2sc3c(c12)CCC3 | 24% | 9% | 8% | -11% | -12%[59 µM] | 1
CCN1CCN(S(=O)(=O)c2ccc(Cl)c(C(=O)N(CC)Cc3ccccc3)c2)CC1 | x | x | x | x | 14µM* | x
O=C(NCC1CCN(Cc2ccc(F)cc2)CC1)c1cc2ccc3cccnc3c2[nH]1 | x | -18% | -7% | -2% | -9%[59 µM] | x
CCCNC(=O)NCCc1c(C)[nH]c2ccccc12 | 25% | -5% | -2% | -8% | 0% | -1
CCN1CCN(S(=O)(=O)c2ccc(C(C)(C)C)cc2)CC1 | 12% | x | x | x | 3% | 4
O=C(COc1ccc([N+](=O)[O-])cc1)Nc1cc(S(=O)(=O)N2CCCCC2)ccc1N1CCCCC1 | x | x | x | x | 1.8µM* | x
O=C(NCC(c1cccs1)N1CCOCC1)c1ccccc1NS(=O)(=O)c1cc([N+](=O)[O-])ccc1Cl (centres undefined) | 13% | -17% | 13% | u | 45µM* | 6
COc1cccc(NC(=O)C2CC(=O)N(c3ccc(Br)cc3)C2)c1 (centres undefined) | x | -15% | 0% | -2% | -40%[59 µM] | x
CC(CNC(=O)Cn1ncc2c3ccccc3n(Cc3cccc(Cl)c3)c2c1=O)c1ccccc1 (centres undefined) | x | -4% | -7% | -3% | 6%[59 µM] | x
CCn1c(C)cc(=S)c2ccccc21 | u | -29% | u | 20µM* | 3.2µM* | -42*
COc1cccc(C2c3c(oc4cc(C)cc(C)c4c3=O)C(=O)N2CCc2ccc(OC)c(OC)c2)c1 (centres undefined) | x | -7% | 5% | 0% | u | x
CCC(C(=O)N1CCN(Cc2ccc3c(c2)OCO3)CC1)n1c(=O)[nH]c2ccccc2c1=O (centres undefined) | 10% | x | x | x | 9% | x
O=C(O)c1ccc(S(=O)(=O)c2ccc(Sc3ccc(C(=O)O)c(C(=O)O)c3)cc2)cc1 | 4% | 11% | 6% | 2% | 45µM* | 26
CC(C)c1ncc([N+](=O)[O-])n1C | 13% | x | x | x | -7%[12.7 µM] | x
Cc1nc(NC(=O)c2ccccc2)sc1-c1csc(Nc2cccc(F)c2)n1 | 1% | 11µM*[quencher] | u | 7.9µM* | 45µM* | 4
O=C(O/N=C\c1ccc(N2CCOCC2)c([N+](=O)[O-])c1)c1ccccc1Cl | 12% | u | 12% | 13µM* | u | -3
FC(F)(F)c1ccc(CSc2nccn2-c2ccccc2)cc1 | 9% | -8% | 1% | -16% | 45µM* | -1
